# Test results as given in PubChem BioAssay AID1159580 (chemical genetic matrix, 2015).
# “And” between values parts separate entries of the source, which are not always exact repeats. Identical values can stand only once. The whole screen tested about 5,500 compounds, of which about 2,000 (36%) were called active. Not shown: some 18% with an inconclusive outcome. The list shows a part of the results. A number with no mark means an inactive call. No stated cut-off is given here; in the data, active means normalized growth mostly below about 0.91 (no sharp cut-off); inconclusive means no clear call, values can overlap the other calls; inactive means mostly above about 0.92.
# Experiment: chemical genetic growth profiling, strain panel (AID 1159580);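 further: tested at 20 µM; growth read once vehicle control cultures reached saturation at 30 °C; 1 = growth at the plate median or of vehicle wells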
# Conditions: S. cerevisiae deletion strains, growth OD
smiles,measurement,setting,value
CCCCCCCCCc1ccc(O)cc1,normalized growth,"locus YAL013W, strain DEP1, stronger effect = lower value",0.118 (active)
same,normalized growth,"locus YAL021C, strain ccr4, stronger effect = lower value",0.0845 (active)
same,normalized growth,"locus YAL026C, strain drs2, stronger effect = lower value",0.0626 (active)
same,normalized growth,"locus YAL030W, strain snc1, stronger effect = lower value",0.0571 (active)
same,normalized growth,"locus YBL061C, strain skt5, stronger effect = lower value",0.0594 (active)
same,normalized growth,"locus YBR009C, strain hhf1, stronger effect = lower value",0.0563 (active)
same,normalized growth,"locus YBR021W, strain FUR4, stronger effect = lower value",0.215 (active)
same,normalized growth,"locus YBR023C, strain chs3, stronger effect = lower value",0.0626 (active)
same,normalized growth,"locus YBR171W, strain sec66, stronger effect = lower value",0.0781 (active)
same,normalized growth,"locus YBR229C, strain ROT2, stronger effect = lower value",0.144 (active)
same,normalized growth,"locus YBR231C, strain swc5, stronger effect = lower value",0.0635 (active)
same,normalized growth,"locus YBR279W, strain paf1, stronger effect = lower value",0.066 (active)
same,normalized growth,"locus YCL011C, strain gbp2, stronger effect = lower value",0.0546 (active)
same,normalized growth,"locus YCL016C, strain dcc1, stronger effect = lower value",0.0648 (active)
same,normalized growth,"locus YCL029C, strain bik1, stronger effect = lower value",0.617 (active)
same,normalized growth,"locus YCL061C, strain MRC1, stronger effect = lower value",0.0666 (active)
same,normalized growth,"locus YCL069W, strain vba3, stronger effect = lower value",0.0655 (active)
same,normalized growth,"locus YCR088W, strain abp1, stronger effect = lower value",0.0637 (active)
same,normalized growth,"locus YDL005C, strain med2, stronger effect = lower value",0.0719 (active)
same,normalized growth,"locus YDL035C, strain GPR1, stronger effect = lower value",0.0859 (active)
same,normalized growth,"locus YDL040C, strain nat1, stronger effect = lower value",0.0822 (active)
same,normalized growth,"locus YDL074C, strain BRE1, stronger effect = lower value",0.0981 (active)
same,normalized growth,"locus YDL101C, strain DUN1, stronger effect = lower value",0.1 (active)
same,normalized growth,"locus YDL134C, strain PPH21, stronger effect = lower value",0.0971 (active)
same,normalized growth,"locus YDL185W, strain tfp1, stronger effect = lower value",0.929
same,normalized growth,"locus YDL192W, strain arf1, stronger effect = lower value",0.411 (active)
same,normalized growth,"locus YDR001C, strain nth1, stronger effect = lower value",0.0685 (active)
same,normalized growth,"locus YDR069C, strain doa4, stronger effect = lower value",0.115 (active)
same,normalized growth,"locus YDR101C, strain arx1, stronger effect = lower value",0.721 (active)
same,normalized growth,"locus YDR137W, strain rgp1, stronger effect = lower value",0.101 (active)
same,normalized growth,"locus YDR150W, strain NUM1, stronger effect = lower value",0.529 (active)
same,normalized growth,"locus YDR159W, strain sac3, stronger effect = lower value",0.0748 (active)
same,normalized growth,"locus YDR162C, strain NBP2, stronger effect = lower value",0.102 (active)
same,normalized growth,"locus YDR195W, strain ref2",0.0909 (active)
same,normalized growth,"locus YDR297W, strain sur2, stronger effect = lower value",0.0579 (active)
same,normalized growth,"locus YDR318W, strain mcm21, stronger effect = lower value",0.58 (active)
same,normalized growth,"locus YDR334W, strain swr1, stronger effect = lower value",0.0683 (active)
same,normalized growth,"locus YDR335W, strain msn5, stronger effect = lower value",0.06 (active)
same,normalized growth,"locus YDR388W, stronger effect = lower value",0.678 (active)
same,normalized growth,"locus YDR392W, strain spt3, stronger effect = lower value",0.0671 (active)
same,normalized growth,"locus YDR502C, strain sam2, stronger effect = lower value",0.8 (active)
same,normalized growth,"locus YEL003W, strain gim4, stronger effect = lower value",0.0581 (active)
same,normalized growth,"locus YEL037C, strain rad23, stronger effect = lower value",0.0885 (active)
same,normalized growth,"locus YEL061C, strain CIN8 (second series), stronger effect = lower value",0.059 (active)
same,normalized growth,"locus YEL061C, strain CIN8, stronger effect = lower value",0.131 (active)
same,normalized growth,"locus YER015W, strain faa2, stronger effect = lower value",0.0639 (active)
same,normalized growth,"locus YER016W, strain bim1, stronger effect = lower value",0.0583 (active)
same,normalized growth,"locus YER110C, stronger effect = lower value",0.603 (active)
same,normalized growth,"locus YER111C, strain swi4, stronger effect = lower value",0.0713 (active)
same,normalized growth,"locus YER155C, strain BEM2 (second series), stronger effect = lower value",0.504 (active)
same,normalized growth,"locus YER155C, strain BEM2, stronger effect = lower value",0.101 (active)
same,normalized growth,"locus YER167W, strain BCK2, stronger effect = lower value",0.117 (active)
same,normalized growth,"locus YFR010W, strain ubp6, stronger effect = lower value",0.0798 (active)
same,normalized growth,"locus YGL078C, strain dbp3, stronger effect = lower value",0.885 (active)
same,normalized growth,"locus YGL086W, strain mad1, stronger effect = lower value",0.697 (active)
same,normalized growth,"locus YGL167C, strain pmr1, stronger effect = lower value",0.0729 (active)
same,normalized growth,"locus YGL173C, strain kem1, stronger effect = lower value",0.0956 (active)
same,normalized growth,"locus YGL227W, strain vid30, stronger effect = lower value",0.0725 (active)
same,normalized growth,"locus YGL240W, strain doc1, stronger effect = lower value",0.157 (active)
same,normalized growth,"locus YGL248W, strain PDE1, stronger effect = lower value",0.181 (active)
same,normalized growth,"locus YGL253W, strain hxk2, stronger effect = lower value",0.0662 (active)
same,normalized growth,"locus YGR078C, strain PAC10, stronger effect = lower value",0.174 (active)
same,normalized growth,"locus YGR135W, strain pre9, stronger effect = lower value",0.842 (active)
same,normalized growth,"locus YGR229C, strain SMI1, stronger effect = lower value",0.0784 (active)
same,normalized growth,"locus YGR252W, strain gcn5, stronger effect = lower value",0.518 (active)
same,normalized growth,"locus YHR013C, strain ard1, stronger effect = lower value",0.102 (active)
same,normalized growth,"locus YHR027C, strain rpn1, stronger effect = lower value",0.0645 (active)
same,normalized growth,"locus YHR030C, strain SLT2, stronger effect = lower value",0.0665 (active) and 0.09 (active)
same,normalized growth,"locus YHR079C, strain IRE1 (second series), stronger effect = lower value",0.488 (active)
same,normalized growth,"locus YHR079C, strain IRE1, stronger effect = lower value",0.107 (active)
same,normalized growth,"locus YHR094C, strain hxt1, stronger effect = lower value",0.87 (active)
same,normalized growth,"locus YHR129C, strain ARP1, stronger effect = lower value",0.173 (active)
same,normalized growth,"locus YHR142W, strain chs7, stronger effect = lower value",0.064 (active)
same,normalized growth,"locus YHR200W, strain rpn10, stronger effect = lower value",0.577 (active)
same,normalized growth,"locus YIL066C, strain RNR3, stronger effect = lower value",0.116 (active)
same,normalized growth,"locus YIL073C, strain SPO22, stronger effect = lower value",0.182 (active)
same,normalized growth,"locus YIL125W, strain kgd1, stronger effect = lower value",0.405 (active)
same,normalized growth,"locus YIR030C, strain dcg1, stronger effect = lower value",0.762 (active)
same,normalized growth,"locus YJL092W, strain hpr5, stronger effect = lower value",0.0838 (active)
same,normalized growth,"locus YJL095W, strain BCK1 (second series), stronger effect = lower value",0.0552 (active)
same,normalized growth,"locus YJL095W, strain BCK1, stronger effect = lower value",0.0671 (active) and 0.102 (active)
same,normalized growth,"locus YJL115W, strain asf1, stronger effect = lower value",0.113 (active)
same,normalized growth,"locus YJL129C, strain trk1, stronger effect = lower value",0.0774 (active)
same,normalized growth,"locus YJL134W, strain LCB3, stronger effect = lower value",0.308 (active)
same,normalized growth,"locus YJL154C, strain vps35, stronger effect = lower value",0.0618 (active)
same,normalized growth,"locus YJL164C, strain tpk1, stronger effect = lower value",0.0542 (active)
same,normalized growth,"locus YJL166W, strain qcr8, stronger effect = lower value",0.057 (active)
same,normalized growth,"locus YJL168C, strain set2, stronger effect = lower value",0.992
same,normalized growth,"locus YJL187C, strain SWE1 (second series), stronger effect = lower value",0.193 (active)
same,normalized growth,"locus YJL187C, strain SWE1, stronger effect = lower value",0.06 (active)
same,normalized growth,"locus YJR043C, strain POL32, stronger effect = lower value",0.107 (active)
same,normalized growth,"locus YJR066W, strain TOR1, stronger effect = lower value",-0.000468 (active)
